Shown are actives, neighbours in structure and some others; about 18% of the full set was active somewhere.
TDP1 inh – blocks human tyrosyl-DNA phosphodiesterase 1; Potency, µM (series often up to 130 µM), for inactives: at the highest dose activity change, negative = inhibition, usual class: inhibitors; AID 485290; Q9NUW8; recombinant TDP1, AlphaScreen DNA substrate cleavage; 350,000 tested, 0.28% active; further: nearly all actives have a fitted effect of over 40% in size
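Here, a 5' biotin and 3' phosphotyrosine-FITC DNA oligonucleotide reports Tdp1 activity: intact substrate bridges AlphaScreen beads, while cleavage leaves a 3' phosphate and drops signal. All incubations at room temperature.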
GCN5L2 inh – inhibitors of human GCN5L2 histone acetyltransferase; AID 504327; 390,000 tested, 0.21% active; Potency, µM (highest dose often 58.9 µM), without a hit: at the top dose activity change, negative = inhibition, most hits filed as inhibitors; GCN5L2 HAT assay, ThioGlo1 CoA-SH fluorescence; Q92830
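Titration-based screen in which CoA formation is detected via maleimide probe ThioGlo1 (50uM) turning fluorescent on thiol reaction; substrates H3(1-25) 75uM and acetyl-CoA 70uM, GCN5L2 20nM, 20 min incubation at room temperature.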
DT40 TDP1 CPT – DT40-hTDP1 cell growth loss with CPT. chicken DT40 Tdp1-/-;hTDP1 cells + 20 nM CPT, ATP luminescence, 48 h. Potency, µM (top dose mostly 46.2 µM), without a hit: top-dose activity change, negative = growth inhibition, hits mostly inhibitors. 420,000 tested, 12% active; further: nearly all actives have a fitted effect of over 55% in size
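Cell growth measured by CellTiter-Glo luminescence after a minimum 48 h, 37 C compound exposure with 20 nM CPT in Tdp1-knockout DT40 cells stably expressing hTDP1, seeded 400/well; qHTS titration format.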
TDP1 cell noCPT – qHTS for Inhibitors of human tyrosyl-DNA phosphodiesterase 1 (TDP1): qHTS in cells in absence of CPT; DT40 Tdp1-/- hTDP1 cells, no CPT, ATP luminescence, 48 h; Potency, µM (highest dose often 46.2 µM), inactives show at the highest dose activity change, negative = growth inhibition, hits mostly inhibitors; 420,000 tested, 15% active; AID 686978, 2013; further: nearly all actives have a fitted effect of over 55% in size
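Compound effects on proliferation are scored in DT40 Tdp1-/-;hTDP1 cells in the absence of CPT. ATP levels (CellTiter-Glo luminescence) are recorded after a ≥48 hr, 37 °C incubation.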
VDR inh – blocks the human vitamin D receptor | P11473 | VDR-SRC2-3 peptide fluorescence polarization, 2 h | Potency, µM, without a hit: max response, negative = inhibition, usual class: inhibitors | 400,000 tested, 0.93% active
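Two reagent solutions held at 4 deg C in the dark were dispensed, compounds pinned at 23 nl, and the mixture incubated 2 h at room temperature. Read-out: fluorescence polarization of VDR–SRC2-3 peptide binding.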
PLK1 PBD block – blocks phosphopeptide binding to human PLK1 polo-box domain; P53350; Plk1 PBD binding of FITC phosphopeptide, fluorescence polarization; Potency, µM, for inactives: max response, negative = inhibition, actives largely listed as inhibitors; 360,000 tested, 2.8% active; AID 720504; further: series mostly up to about 57 µM; nearly all actives have a fitted effect of over 65% in size
Starred values were filed as active, the others as inactive; ? = inconclusive; . = no result shown; [ ] = another dose, or the depositor's remark. The call rests on the fitted dose curve; in most records, active means well fitted curve in the direction sought with a large enough effect; inconclusive means small, poorly fitted or top-dose-only effect, or another doubt; inactive means no such curve, though single readings can be large; an effect the other way counts as inactive or inconclusive. On the % scale 0 is the no-effect control and ±100 the full control effect; potency means the concentration at half of the fitted maximal effect.

SMILES	TDP1 inh	GCN5L2 inh	DT40 TDP1 CPT	TDP1 cell noCPT	VDR inh	PLK1 PBD block
O=S(=O)(c1ccc(Cl)cc1)c1nc(-c2ccccc2)oc1N1CCN(c2ccccc2)CC1	-1%	-3%	?	?	-6%	.
CC(C)c1cccc(C(C)C)c1NC(=O)CNCC(O)c1ccccc1 (stereo unspecified)	.	0%	-6%	-3%	5%	4%
CCc1ccc(NCCC(=O)c2ccc(Br)cc2)cc1	5%	-7%	?	?	7%	-7%
CC(=O)C[C@H](O)CC(=O)[C@@H]1OC(=O)CCCCC/C=C/Cc2ccccc21	1%	0%	6%	-3%	-4%	-7%
CCOc1ccc(NC(=O)CN(C)C(=O)Cn2cnc3c2c(=O)n(C)c(=O)n3C)cc1OCC	5%	-7%	-11%	-27%	-15%	-6%
CCSc1nnc(NC(=O)C(CC)(C(F)(F)F)C(F)(F)F)s1	2%	-21%	?	18µM*	-9%	-7%
CCc1ccccc1NC(=O)N1CCC(CN2CCc3ccccc3C2)CC1	9%	-3%	2%	?	16%	.
O=C(NC1C2CCCC1CN(C1CC1)C2)c1ccc(Cl)cc1 (stereo unspecified)	.	-4%	?	29µM*	-7%	6%
CC1C(c2ccccc2)=NNc2nc3c(c(=O)n(C)c(=O)n3C)n21 (stereo unspecified)	.	-12%	?	12µM*	-7%	2%
CCCCCCCCCCCCN1[C@@H](CC(C)=O)c2cc(F)ccc2S1(=O)=O	.	.	?	?	1%	1%
CCC/C=N/NC(=O)c1cc(-c2ccccc2)nc2ccccc12	5%	28%	-10%	?	-3%	-4%
Cc1oc2ncn(CC(C)C)c(=O)c2c1C(=O)Nc1cccc(C(F)(F)F)c1	0%	-3%	-10%	-1%	11%	.
C=CCNC(=O)C1CC2Cn3c(nc4cc(Cl)c(Cl)cc43)C2N1C (stereo unspecified)	-1%	-1%	-16%	-18%	-6%	-1%
COc1cccc(CNC(=O)c2cc(C)nc3c2c(C)nn3-c2ccc(C)cc2)c1	-12%	-25%	?	16µM*	14%	.
CCc1cccc(NC(=O)Cn2cc(C(=O)c3ccncc3)c(=O)c3cc(C)c(C)cc32)c1	7%	-22%	?	?	-6%	.
Cc1cc2oc(=O)cc(-c3cc4ccccc4o3)c2cc1O	.	-22%	26µM*	23µM*	-23%	-9%
Cc1[nH]n(-c2ccccc2)c(=O)c1C(C[N+](=O)[O-])c1ccc(Cl)cc1 (stereo unspecified)	5%	-5%	3.3µM*	4.1µM*	?	12µM*
Cc1cc2c(ncn2Cc2ccccc2)c(N)c1C	9%	-2%	-6%	-27%	-10%	-11%
O=C(Nc1ccc(OC(F)F)c(Cl)c1)C(c1ccccc1)c1ccccc1	5%	-15%	?	18µM*	-24%	-11%
Oc1cccc(/C=N\Nc2nncc(-c3ccccc3)n2)c1	6%	-4%	?	?	?	21µM*
COc1ccc(C2=C(N3CCN(c4cc(Cl)ccc4C)CC3)c3ccccc3C2=O)cc1	5%	-2%	21µM*	?	17%	.
CC1COC(Cn2c3ccccc3c3ccccc32)O1 (stereo unspecified)	.	-9%	?	18µM*	-5%	-16%
CCOC(=O)Cn1nc(-c2ccccc2)nc1-c1ccccc1	-2%	2%	-3%	-29%	2%	-22%
COc1ccc(OC)c(S(=O)(=O)NC2CCSc3ccccc32)c1 (stereo unspecified)	3%	-4%	-7%	-21%	26%	-1%
Cc1cccc(OCC(=O)NCCc2nc3ccccc3[nH]2)c1C	.	-3%	?	?	-26%	.
CCCn1c(SCC(=O)c2c(C)[nH]c(C)c2C(=O)OCC)nc2ccccc21	4%	-1%	16µM*	?	-16%	-16%

Source: PubChem BioAssay (National Center for Advancing Translational Sciences (NCATS))
